Source: PubChem BioAssay AID1159580 (chemical genetic matrix, 2015)
Values joined by “and” are separate entries in the source; they are usually repeats but may differ in a detail not shown here. Equal entries are not always repeated. Screen size: about 5,500 compounds; about 2,000 (36%) were called active. Inconclusive results (about 18%) are left out. Cut-off read from the data, not from the text of the source: active = normalized growth mostly below about 0.91 (no sharp cut-off); inconclusive = no clear call, values can overlap the other calls; inactive = mostly above about 0.92. The list shows a part of the results. Where a structure was tested more than once in an assay, its records may differ in their call.

Assay: chemical genetic growth profiling, strain panel (AID 1159580);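 note: tested at 20 µM; growth read once vehicle control cultures reached saturation at 30 °C; 1 = growth at the plate median or of vehicle wells; lower values mean less growth of the strain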
Details: growth OD

Measured: normalized growth

C/C=C/CC(C)C(O)C1C(=O)NC(CC)C(=O)N(C)CC(=O)N(C)C(CC(C)C)C(=O)NC(C(C)C)C(=O)N(C)C(CC(C)C)C(=O)NC(C)C(=O)NC(C)C(=O)N(C)C(CC(C)C)C(=O)N(C)C(CC(C)C)C(=O)N(C)C(C(C)C)C(=O)N1C (stereo unspecified)
0.292 (active) and 1.01 (inactive): S. cerevisiae deletion strains, locus YMR307W, strain GAS1, stronger effect = lower value
inactive: S. cerevisiae deletion strains, locus YJR075W, strain HOC1, stronger effect = lower value 0.978 | S. cerevisiae deletion strains, locus YKL009W, strain mrt4, stronger effect = lower value 1.01 | S. cerevisiae deletion strains, locus YKL068W, stronger effect = lower value 1 | S. cerevisiae deletion strains, locus YKL085W, strain MDH1 (second series), stronger effect = lower value 0.984 | S. cerevisiae deletion strains, locus YKL085W, strain MDH1, stronger effect = lower value 0.984 | S. cerevisiae deletion strains, locus YKL160W, strain elf1, stronger effect = lower value 1.04 | S. cerevisiae deletion strains, locus YKL190W, strain CNB1, stronger effect = lower value 0.999 | S. cerevisiae deletion strains, locus YKR026C, strain gcn3, stronger effect = lower value 1.01 | S. cerevisiae deletion strains, locus YKR091W, strain srl3, stronger effect = lower value 1.02 | S. cerevisiae deletion strains, locus YLL001W, strain dnm1, stronger effect = lower value 1.02 | S. cerevisiae deletion strains, locus YLL026W, stronger effect = lower value 1.01 | S. cerevisiae deletion strains, locus YLL041C, strain sdh2, stronger effect = lower value 1.02 | S. cerevisiae deletion strains, locus YLR027C, strain aat2, stronger effect = lower value 1.02 | S. cerevisiae deletion strains, locus YLR058C, strain SHM2, stronger effect = lower value 1.01 | S. cerevisiae deletion strains, locus YLR102C, strain apc9, stronger effect = lower value 1.01 | S. cerevisiae deletion strains, locus YLR113W, strain HOG1, stronger effect = lower value 0.986 | S. cerevisiae deletion strains, locus YLR221C, strain rsa3, stronger effect = lower value 1.02 | S. cerevisiae deletion strains, locus YLR258W, strain gsy2, stronger effect = lower value 1.01 | S. cerevisiae deletion strains, locus YLR268W, strain sec22, stronger effect = lower value 1.01 | S. cerevisiae deletion strains, locus YLR320W, strain mms22, stronger effect = lower value 1.01 | S. cerevisiae deletion strains, locus YLR330W, strain CHS5, stronger effect = lower value 1.01 | S. cerevisiae deletion strains, locus YLR357W, strain rsc2, stronger effect = lower value 0.978 | S. cerevisiae deletion strains, locus YLR370C, strain arc18, stronger effect = lower value 1.01 | S. cerevisiae deletion strains, locus YLR371W, strain rom2, stronger effect = lower value 1.03 | S. cerevisiae deletion strains, locus YLR384C, strain iki3, stronger effect = lower value 1.01 | S. cerevisiae deletion strains, locus YLR418C, strain cdc73, stronger effect = lower value 0.925 | S. cerevisiae deletion strains, locus YML016C, strain PPZ1, stronger effect = lower value 1.02 | S. cerevisiae deletion strains, locus YML032C, strain rad52, stronger effect = lower value 1.04 | S. cerevisiae deletion strains, locus YML120C, strain ndi1, stronger effect = lower value 1.02 | S. cerevisiae deletion strains, locus YML124C, strain tub3, stronger effect = lower value 1.03 | S. cerevisiae deletion strains, locus YMR058W, strain fet3, stronger effect = lower value 1.02 | S. cerevisiae deletion strains, locus YMR078C, strain ctf18, stronger effect = lower value 1.01 | S. cerevisiae deletion strains, locus YMR125W, strain sto1, stronger effect = lower value 0.915 | S. cerevisiae deletion strains, locus YMR129W, stronger effect = lower value 1.01 | S. cerevisiae deletion strains, locus YMR205C, strain PFK2, stronger effect = lower value 0.978 | S. cerevisiae deletion strains, locus YMR223W, strain ubp8, stronger effect = lower value 1.04 | S. cerevisiae deletion strains, locus YMR263W, strain SAP30, stronger effect = lower value 0.99 | S. cerevisiae deletion strains, locus YNL067W, strain RPL9B, stronger effect = lower value 0.97 | S. cerevisiae deletion strains, locus YNL071W, strain lat1, stronger effect = lower value 1.03 | S. cerevisiae deletion strains, locus YNL128W, strain TEP1, stronger effect = lower value 0.948 | S. cerevisiae deletion strains, locus YNL153C, strain GIM3, stronger effect = lower value 0.97 | S. cerevisiae deletion strains, locus YNL175C, strain NOP13, stronger effect = lower value 0.963 | S. cerevisiae deletion strains, locus YNL183C, strain NPR1, stronger effect = lower value 0.955 | S. cerevisiae deletion strains, locus YNL197C, strain WHI3, stronger effect = lower value 0.955 | S. cerevisiae deletion strains, locus YNL209W, strain ssb2, stronger effect = lower value 1.01 | S. cerevisiae deletion strains, locus YNL224C, strain SQS1, stronger effect = lower value 0.966 | S. cerevisiae deletion strains, locus YNL233W, strain BNI4, stronger effect = lower value 0.986 | S. cerevisiae deletion strains, locus YNL248C, strain rpa49, stronger effect = lower value 1.02 | S. cerevisiae deletion strains, locus YNL250W, strain rad50, stronger effect = lower value 1.01 | S. cerevisiae deletion strains, locus YNL271C, strain bni1, stronger effect = lower value 1.01 | S. cerevisiae deletion strains, locus YNL298W, strain CLA4, stronger effect = lower value 0.987 | S. cerevisiae deletion strains, locus YNL307C, strain MCK1, stronger effect = lower value 1.04 | S. cerevisiae deletion strains, locus YNL322C, strain KRE1 (second series), stronger effect = lower value 1.01 | S. cerevisiae deletion strains, locus YNL322C, strain KRE1, stronger effect = lower value 1.03 and 1 | S. cerevisiae deletion strains, locus YNR049C, strain mso1, stronger effect = lower value 1.02 | S. cerevisiae deletion strains, locus YNR052C, strain pop2, stronger effect = lower value 1.04 | S. cerevisiae deletion strains, locus YOL006C, strain TOP1, stronger effect = lower value 0.83 | S. cerevisiae deletion strains, locus YOL012C, strain htz1 1.73 | S. cerevisiae deletion strains, locus YOL147C, strain pex11, stronger effect = lower value 1.02 | S. cerevisiae deletion strains, locus YOR001W, strain rrp6, stronger effect = lower value 1.03 | S. cerevisiae deletion strains, locus YOR061W, strain CKA2, stronger effect = lower value 0.967 | S. cerevisiae deletion strains, locus YOR069W, strain VPS5, stronger effect = lower value 1.02 | S. cerevisiae deletion strains, locus YOR070C, strain gyp1, stronger effect = lower value 1.01 | S. cerevisiae deletion strains, locus YOR080W, strain dia2, stronger effect = lower value 1 | S. cerevisiae deletion strains, locus YOR083W, strain WHI5 (second series), stronger effect = lower value 0.869 | S. cerevisiae deletion strains, locus YOR083W, strain WHI5, stronger effect = lower value 1.02 | S. cerevisiae deletion strains, locus YOR106W, strain vam3, stronger effect = lower value 0.975 | S. cerevisiae deletion strains, locus YOR136W, strain idh2, stronger effect = lower value 1.03 | S. cerevisiae deletion strains, locus YOR144C, strain elg1, stronger effect = lower value 1.02 | S. cerevisiae deletion strains, locus YOR184W, strain ser1, stronger effect = lower value 1.03 | S. cerevisiae deletion strains, locus YOR231W, strain MKK1, stronger effect = lower value 0.975 | S. cerevisiae deletion strains, locus YOR265W, strain rbl2, stronger effect = lower value 1.02 | S. cerevisiae deletion strains, locus YOR270C, strain vph1, stronger effect = lower value 0.895 | S. cerevisiae deletion strains, locus YOR290C, strain snf2, stronger effect = lower value 0.995 | S. cerevisiae deletion strains, locus YOR316C, strain cot1, stronger effect = lower value 1.01 | S. cerevisiae deletion strains, locus YPL051W, strain arl3, stronger effect = lower value 1.02 | S. cerevisiae deletion strains, locus YPL055C, strain LGE1, stronger effect = lower value 0.949 | S. cerevisiae deletion strains, locus YPL078C, strain atp4, stronger effect = lower value 1.02 | S. cerevisiae deletion strains, locus YPL106C, strain sse1, stronger effect = lower value 0.944 | S. cerevisiae deletion strains, locus YPL240C, strain hsp82, stronger effect = lower value 1.02 | S. cerevisiae deletion strains, locus YPL241C, strain CIN2, stronger effect = lower value 1.01 and 0.975 | S. cerevisiae deletion strains, locus YPL256C, strain CLN2, stronger effect = lower value 1.02 | S. cerevisiae deletion strains, locus YPR119W, strain clb2, stronger effect = lower value 1.02 | S. cerevisiae deletion strains, locus YPR141C, strain kar3, stronger effect = lower value 1 | S. cerevisiae deletion strains, locus YPR163C, strain tif3, stronger effect = lower value 1.02 | S. cerevisiae deletion strains, locus YPR167C, strain met16, stronger effect = lower value 1.02 | S. cerevisiae deletion strains, strain wtn01, stronger effect = lower value 1.02 | S. cerevisiae strains, strain wild type, stronger effect = lower value 1
active: S. cerevisiae deletion strains, locus YKR001C, strain vps1, stronger effect = lower value 0.619 | S. cerevisiae deletion strains, locus YLR039C, strain RIC1, stronger effect = lower value 0.621 | S. cerevisiae deletion strains, locus YLR262C, strain YPT6 (second series), stronger effect = lower value 0.573 | S. cerevisiae deletion strains, locus YLR262C, strain YPT6, stronger effect = lower value 0.509 | S. cerevisiae deletion strains, locus YLR342W, strain FKS1 (second series), stronger effect = lower value 0.173 | S. cerevisiae deletion strains, locus YLR342W, strain FKS1, stronger effect = lower value 0.247 | S. cerevisiae deletion strains, locus YMR231W, strain pep5, stronger effect = lower value 0.404
